Assay [1] can be described thus: NCI Yeast Anticancer Drug Screen. Data for the rad50 strain (AID 155).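 Note: 0% = growth of vehicle-only cultures of the same strain.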 The note with it: S. cerevisiae rad50 strain growth inhibition; at 50.0 µM; stronger effect = higher value. A digest of the protocol:
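Genetically altered yeast (DNA repair pathway); compound treatment; growth inhibition vs vehicle ctrl.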

Assay [2] can be described thus: NCI Yeast Anticancer Drug Screen. Data for the mec2-1 strain (AID 157). The conditions noted are these: S. cerevisiae mec2-1 strain, at 50.0 µM, stronger effect = higher value. A digest of the protocol: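 Using mec2-1 yeast: add compound, measure growth, express inhibition versus vehicle-treated cultures.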
A short description of assay [3]: NCI Yeast Anticancer Drug Screen. Data for the sgs1 mgt1 strain (AID 161).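 Note: 0% = growth of cultures given vehicle only.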 The conditions noted are these: S. cerevisiae sgs1 mgt1 strain, at 50.0 µM, stronger effect = higher value. A digest of the protocol: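 Compounds are added to genetically altered yeast, and growth is compared with cultures given vehicle alone to give percent inhibition.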
A short description of assay [4]: NCI Yeast Anticancer Drug Screen. Data for the cln2 rad14 strain (AID 165).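 Note: 0% = growth equal to vehicle treated cultures.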 The conditions noted are these: S. cerevisiae cln2 rad14 strain, at 50.0 µM, stronger effect = higher value. A digest of the protocol:
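Yeast strain cln2 rad14, bearing defects in cell cycle control and DNA repair, serves as the test system; values reflect growth inhibition compared with vehicle.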

Assay [5] can be described thus: NCI Yeast Anticancer Drug Screen. Data for the bub3 strain (AID 167). The conditions noted are these: S. cerevisiae bub3 mutant strain, at 50.0 µM, stronger effect = higher value. Summed up: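 Yeast carrying a defined mutation is treated with each compound, and growth is compared with that of vehicle-exposed cells to give inhibition.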
Assay [6] is described as follows: NCI Yeast Anticancer Drug Screen. Data for the mlh1 rad18 strain (AID 175). The conditions noted are these: S. cerevisiae mlh1 rad18 strain growth inhibition; at 50.0 µM; stronger effect = higher value. Summed up: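 Steps: expose repair-defective yeast to compound; measure growth; express inhibition against vehicle-treated controls.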

The structures appear in SMILES notation. Values joined by “and” are separate entries in the source; they are usually repeats but may differ in a detail not shown here. Equal entries are not always repeated. This is part of a sample that, as a whole, favours compounds with a hit. Of some 79,000 tested, about 15% had one in any assay. A structure can be active in one record and inactive in another. Active and inactive are the calls of the source. Cut-off read from the data, not from the text of the source: active = growth inhibition above about 70%; inactive = the rest.

For `CC1(c2cccs2)NC(=O)NC1=O` (configuration not stated), the growth inhibition in assay [1] is 19.6% (inactive) and 3.7% (inactive); in assay [2], -6.2% (inactive) and 9.05% (inactive); in assay [3] it was 6.25% (inactive) and 6.1% (inactive); in assay [4], -41% (inactive) and 2.3% (inactive); in assay [5] it was 0.95% (inactive) and 8.8% (inactive); in assay [6] it was 7.1% (inactive) and -3.55% (inactive).
In the case of `O=C(Oc1ccc(Cl)cc1Cl)Oc1ccc(Cl)cc1Cl`, the growth inhibition in assay [1] is -16.8% (inactive) and -3.1% (inactive); in assay [2], 11.6% (inactive) and 10% (inactive); in assay [3], -0.9% (inactive) and -13.1% (inactive); in assay [4], -13.1% (inactive) and -15.7% (inactive); in assay [5] it was 14.2% (inactive) and 14.9% (inactive); in assay [6], -14.5% (inactive) and 20.6% (inactive).
With `COC1OCCC(n2c(C)cc3c(N)ncnc32)C1O` (configuration not stated), the growth inhibition in assay [1] was -7.3% (inactive) and 1.55% (inactive); in assay [2], -19.2% (inactive) and -8.6% (inactive); in assay [3], -28.6% (inactive) and -11.8% (inactive); in assay [4], -4.15% (inactive) and -1.7% (inactive); in assay [5] it was -22.1% (inactive) and -20.6% (inactive); in assay [6], -29.2% (inactive) and 2.05% (inactive).
With `COc1cc2c(c(OC)c1OC)-c1ccc(OC)c(=O)cc1C([N+](C)(C)C)CC2` (configuration not stated), the growth inhibition in assay [1] is 21.2% (inactive) and -13.3% (inactive); in assay [2] it was 12.3% (inactive) and 7.7% (inactive); in assay [3] it was 16.9% (inactive) and -18.1% (inactive); in assay [4], -0.65% (inactive) and -11.1% (inactive); in assay [5], -3% (inactive) and -0.4% (inactive); in assay [6] it was 25.5% (inactive) and 7.4% (inactive).
As for `O=C(O)/C=C/c1c2ccc(=O)cc-2oc2cc(O)ccc12`, the growth inhibition was -9.9% (inactive) and 0.5% (inactive) in assay [1]; -21.8% (inactive) and 29.6% (inactive) in assay [2]; 15.1% (inactive) and 17.6% (inactive) in assay [3]; 21.2% (inactive) and 7.05% (inactive) in assay [4]; -8.15% (inactive) and 17.1% (inactive) in assay [5]; 4.65% (inactive) and -5.95% (inactive) in assay [6].
In the case of `CCC(C(=O)O)C(=O)O.[NH-]CC[NH-].[Pt+2]`, the growth inhibition in assay [1] was -23.6% (inactive) and -13.2% (inactive); in assay [2], -8% (inactive) and -3.95% (inactive); in assay [3], -8.05% (inactive) and -16.4% (inactive); in assay [4], -29.4% (inactive) and -13.5% (inactive); in assay [5] it was 1.3% (inactive) and 2% (inactive); in assay [6], -10.8% (inactive) and -24% (inactive).
As for `O=C(O)c1cc(N=Nc2ccc([N+](=O)[O-])cc2)ccc1O`, the growth inhibition is 51.1% (inactive) and 26.6% (inactive) in assay [1]; -34% (inactive) and 8.2% (inactive) in assay [2]; -13.7% (inactive) and 12.2% (inactive) in assay [3]; 10.2% (inactive) and -34.8% (inactive) in assay [4]; 9.75% (inactive) and 27.4% (inactive) in assay [5]; 18.2% (inactive) and 49% (inactive) in assay [6].
As for `CN(C)C(c1ccccc1)C1COC2Cc3ccccc3C1O2` (configuration not stated), the growth inhibition was -8.1% (inactive) and -3.3% (inactive) in assay [1]; -4.55% (inactive) and -11.4% (inactive) in assay [2]; 10.3% (inactive) and -2.85% (inactive) in assay [3]; 2.05% (inactive) and 6.35% (inactive) in assay [4]; -27.2% (inactive) and -19.2% (inactive) in assay [5]; -6.6% (inactive) and -23.6% (inactive) in assay [6].
Take `C/C=C/C=C/c1cc2cc3c(c(O)c2c(=O)[nH]1)C1(CC3)C(O)=c2c(=O)c3c(=O)cc(OC)c(=O)c=3c(=O)c2=C1O` (configuration not stated): the growth inhibition in assay [1] was 86.8% (active) and 80.7% (active); in assay [2], 89.8% (active) and 74.3% (active); in assay [3] it was 88.7% (active) and 75.2% (active); in assay [4] it was 81.8% (active) and 60% (inactive); in assay [5], 83% (active) and 80.5% (active); in assay [6], 78.6% (active).
For the compound `CCCCCCCCCCCC(=O)Nc1ccccc1`, the growth inhibition is -22.6% (inactive) and -29.2% (inactive) in assay [1]; -4.05% (inactive) and -16.9% (inactive) in assay [2]; 1.2% (inactive) and -18.3% (inactive) in assay [3]; -31.7% (inactive) and -71% (inactive) in assay [4]; 24.8% (inactive) and -9.7% (inactive) in assay [5]; 14.4% (inactive) and -31.1% (inactive) in assay [6].
As to `COc1cc([N+](=O)[O-])c(S(=O)(=O)O)cc1N`, the growth inhibition in assay [1] is -7.95% (inactive) and 30.1% (inactive); in assay [2] it was 22.8% (inactive) and 6.65% (inactive); in assay [3], -11.8% (inactive) and -0.8% (inactive); in assay [4] it was -23.7% (inactive) and 16.8% (inactive); in assay [5], 7.2% (inactive) and 16.3% (inactive); in assay [6], -0.75% (inactive) and 38.9% (inactive).
On to `CCOC(=O)C(=O)Cc1cnc2ccccc2n1`, for which the growth inhibition in assay [1] is 1.95% (inactive) and 3.05% (inactive); in assay [2], 7.55% (inactive) and -4.8% (inactive); in assay [3] it was -18.8% (inactive) and -8.3% (inactive); in assay [4] it was 3.6% (inactive) and 10.7% (inactive); in assay [5], -1.2% (inactive) and 7.2% (inactive); in assay [6] it was 16.2% (inactive) and -5.05% (inactive).
As for `O=C(O)CCC(=O)c1cccs1`, the growth inhibition is 12.8% (inactive) and -5.4% (inactive) in assay [1]; 4.25% (inactive) and 19.6% (inactive) in assay [2]; 2.2% (inactive) and -4.45% (inactive) in assay [3]; -28.4% (inactive) and -5.5% (inactive) in assay [4]; -5.1% (inactive) and -25.4% (inactive) in assay [5]; -28.9% (inactive) and -21.1% (inactive) in assay [6].
On to `O=C(O)C1C2OC(C(Br)C2Br)C1C(=O)O` (configuration not stated), for which the growth inhibition was -12.3% (inactive) and -7.9% (inactive) in assay [1]; 15.1% (inactive) and -12.1% (inactive) in assay [2]; -2.45% (inactive) and -26.4% (inactive) in assay [3]; 71.8% (active) and 12.1% (inactive) in assay [4]; 94.5% (active) and -11.8% (inactive) in assay [5]; 13.9% (inactive) and -0.15% (inactive) in assay [6].
Turning to `CCCC(=O)Oc1ccc(C(C)C)cc1`, the growth inhibition is 6% (inactive) and 13.8% (inactive) in assay [1]; -22.3% (inactive) and -1.45% (inactive) in assay [2]; -8.2% (inactive) and 2.05% (inactive) in assay [3]; 10.4% (inactive) and -31.6% (inactive) in assay [4]; -9.75% (inactive) and 13.3% (inactive) in assay [5]; 5.8% (inactive) and 10.1% (inactive) in assay [6].
For `CCOC(=O)C1=C(C)NC(=O)NC1c1ccccc1` (configuration not stated), the growth inhibition in assay [1] is 9.5% (inactive) and -7% (inactive); in assay [2], 15.1% (inactive) and -20.2% (inactive); in assay [3], -0.15% (inactive) and 4.45% (inactive); in assay [4], -19.1% (inactive) and 6.95% (inactive); in assay [5], -0.9% (inactive) and 15.2% (inactive); in assay [6], 35.9% (inactive) and -8.4% (inactive).
Consider `COC12C=CC(CC1)C(C)(C)C2O` (configuration not stated), for which the growth inhibition in assay [1] is 7.6% (inactive) and 0.25% (inactive); in assay [2] it was -0.75% (inactive) and -7.75% (inactive); in assay [3], -1.55% (inactive) and -2.25% (inactive); in assay [4], -11% (inactive) and -14.2% (inactive); in assay [5], 7.85% (inactive) and 14.7% (inactive); in assay [6], 4.25% (inactive) and 1.9% (inactive).
On to `COc1c2occc2c(OC)c2c(=O)cc(C)oc12`, for which the growth inhibition in assay [1] is 20.9% (inactive) and 2.55% (inactive); in assay [2], -2.15% (inactive) and -27.4% (inactive); in assay [3], 16.8% (inactive) and 9.95% (inactive); in assay [4] it was -0.65% (inactive) and 8.7% (inactive); in assay [5], 7.9% (inactive) and 5.95% (inactive); in assay [6], 22.1% (inactive) and 9.4% (inactive).
For `COC(=O)/C=C\C(=O)O`, the growth inhibition in assay [1] is -4.95% (inactive) and 5.05% (inactive); in assay [2], -4.85% (inactive) and -16.4% (inactive); in assay [3], -1.75% (inactive) and -2.6% (inactive); in assay [4] it was -15.7% (inactive) and -17.2% (inactive); in assay [5] it was 3.35% (inactive) and -23.7% (inactive); in assay [6], 14.2% (inactive) and 8.65% (inactive).
Regarding `NNc1nc2c(N)ncnc2n1C1OC(CO)C(O)C1O` (configuration not stated), the growth inhibition in assay [1] is -7% (inactive) and 14% (inactive); in assay [2] it was -5.05% (inactive) and 15.8% (inactive); in assay [3], 17.4% (inactive) and 4.95% (inactive); in assay [4], -21.1% (inactive) and 15.2% (inactive); in assay [5], 14.8% (inactive) and 13.1% (inactive); in assay [6], -5.95% (inactive) and 10.6% (inactive).
Regarding `CCC(C)C(N)C(=O)O` (configuration not stated), the growth inhibition in assay [1] was -39.2% (inactive) and 2.9% (inactive); in assay [2], -31.7% (inactive) and -21.1% (inactive); in assay [3], -17.4% (inactive) and -2.15% (inactive); in assay [4], -29.3% (inactive) and 5.4% (inactive); in assay [5] it was -14.1% (inactive) and 4.05% (inactive); in assay [6], -28.9% (inactive) and 5.5% (inactive).
Consider `C/C=C(\Br)C(=O)O`, for which the growth inhibition in assay [1] is -8.1% (inactive) and 24.1% (inactive); in assay [2], -10.7% (inactive) and -5.4% (inactive); in assay [3] it was 1.7% (inactive) and 0.25% (inactive); in assay [4], -10.1% (inactive) and -19.2% (inactive); in assay [5], -15.1% (inactive) and 5.8% (inactive); in assay [6], 9.25% (inactive) and 12.8% (inactive).
